# In the library only some 3.4% were active in any assay of this set; here they are far more common.
# TEAD-YAP inh: TEAD-YAP interaction inhibition; HEK-TIYL cells, TEAD-Gal4/YAP UAS-luciferase luminescence; inhibition, % at 9.12 µM; actives 1.4% (n = 640,000); AID 1259422; in the data active = inhibition above about 32%;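 note: 0% = median of test compound wells and 100% = reference inhibitor wells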
# GPR151 ag: human GPR151 activation | Q8TDV0 | PathHunter beta-arrestin GPR151 cells, luminescence | activation, % at 11.2 µM | actives 1% (n = 650,000); in the data active = activation above about 4.9%;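 note: 0% = median of compound wells and 100% = cells with positive control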
# FBW7 act: activators of human E3 ligase FBW7. Q969H0. AID 1259310. normalized activity (activation), % at 26.1 µM. AlphaScreen FBW7–phospho-cyclin E peptide binding, activator screen. actives 0.13% (n = 650,000); in the data active = normalized activity above about 1.9%;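 note: purified mutant Fbw7 with reduced substrate affinity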
# MITF inh: human MITF inhibition, primary screen; O75030; AlphaScreen MITF homodimerization, bead proximity signal; inhibition, % at 2.6 µM; actives 0.91% (n = 650,000); AID 1259374; in the data active = inhibition above about 50%;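 note: 0% = vehicle wells with protein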
# Target sequence (O75030 whole entry, looked up): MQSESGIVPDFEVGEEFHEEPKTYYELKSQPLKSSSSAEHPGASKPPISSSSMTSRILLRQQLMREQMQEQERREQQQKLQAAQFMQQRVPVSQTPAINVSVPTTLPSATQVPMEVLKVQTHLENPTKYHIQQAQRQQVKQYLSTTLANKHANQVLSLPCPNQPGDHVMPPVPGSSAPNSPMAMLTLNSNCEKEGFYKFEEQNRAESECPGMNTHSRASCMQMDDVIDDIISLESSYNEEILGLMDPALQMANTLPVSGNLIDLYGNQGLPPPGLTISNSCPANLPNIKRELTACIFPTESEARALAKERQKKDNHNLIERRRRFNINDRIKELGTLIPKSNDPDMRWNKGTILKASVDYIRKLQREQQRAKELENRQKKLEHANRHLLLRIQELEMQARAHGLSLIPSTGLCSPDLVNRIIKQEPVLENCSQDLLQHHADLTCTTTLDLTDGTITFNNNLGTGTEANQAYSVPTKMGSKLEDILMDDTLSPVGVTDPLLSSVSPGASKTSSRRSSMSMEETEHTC
# An asterisk follows results filed as active.
SMILES,TEAD-YAP inh,GPR151 ag,FBW7 act,MITF inh
Cc1ccc(-n2c(O)c(C=Nc3ccc(S(N)(=O)=O)cc3)c3ccccc3c2=O)cc1C,80*,-1,0,1
COc1ccccc1CCNC(=O)c1ccc2c(c1)CC(c1nc3ccc(-c4ccnc(N)n4)cc3[nH]1)CO2 (configuration not stated),29,-1,3.0*,-7
COC(=O)c1ccc(C=Nc2ccc3c(c2)OCCO3)cc1,62*,-1,0,-8
COc1cc(Nc2nc(Nc3ccc(N4CCOCC4)cc3)c3ncn(C(C)C)c3n2)cc(OC)c1OC,33*,1,0,17
COC(=O)C(C(=O)Nc1ccccc1C)C1CCCC1 (configuration not stated),-6,0,0,7
COC(=O)CCNC(=O)Nc1cccc(Cl)c1,-2,-1,0,3
CNC(=O)c1ccccc1Nc1cc(Nc2ccc(-c3cncnc3)cc2OC)ncc1C(F)(F)F,13,0,2,36
CCc1cccc(C)c1NC(=O)c1cc2ccccc2oc1=O,-8,2,0,4
COc1cccc(OC)c1C(=O)Nc1nc2c(s1)CCCC2,-33,1,1,9
CCN1CCN(C(=O)c2cc(C(C)C)n(-c3nc4ccccc4s3)n2)CC1,81*,0,0,-4
COCc1cc(CN2CCN3C(=O)[C@H](Cc4cnc[nH]4)NC(=O)[C@H]3C2)ccc1OC,6,0,0,12
COC(=O)c1ccc(Nc2cc(C)nc3ccc(OC)cc23)cc1,36*,-2,0,20
CC(=O)Nc1ccc(Nc2nc(Nc3ccccc3)nc3c2ncn3-c2ccsc2)cc1,36*,0,0,11
Cc1nc(NC(=O)c2ccccc2F)sc1C(=O)O,5,-6,1,18
COC(=O)c1ccc(-n2c(C)cc(C(=O)COC(=O)c3ccccc3C=O)c2C)cc1,7,-1,0,12

# Screening results from PubChem BioAssay.
